Compounds with a hit are over-represented: about 1.8% of the library has one in this group of screens.
LGR2 inh – blocks bursicon-induced cAMP signaling via Drosophila LGR2. inhibition, % at 9.99 µM. HEK293 LGR2, CRE-luciferase, bursicon-stimulated, 4 h. hit rate 0.35% among 380,000;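 active = drop in luminescence signal, shown as inhibition above about 50% in the replicate tests, limit read from the data, passing the limit was not always enough; inconclusive = probably only some replicates passing the limit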;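 also: agonist challenge used bursicon conditioned medium at about half maximal strength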
GSIS activator – primary screen for activators of insulin secretion dependent on glucose, INS-1E cells, GLuc reporter luminescence. activation, % at 16.6 µM. INS-1E GLuc reporter insulin secretion, 2-3 h. hit rate 0.61% among 370,000;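 active = lowest replicate activation of at least 40%, so every replicate reaches that level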;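 also: 0% = median of neutral control wells and 100% = median of IBMX positive control wells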
EWS-Fli inh – blocks EWS/Fli oncoprotein-driven transcription | hit rate 0.67% among 350,000 | A673 NR0B1-luciferase reporter, viability-normalised | inhibition, % at 12.6 µM | AID 651661;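 active = mean inhibition of at least 50% after viability correction, with every replicate also passing that limit; inconclusive = mean reaches 50% but only one of two replicates passes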;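 also: firefly luciferase signal divided by Alamar Blue viability fluorescence both relative to DMSO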
RAD54 inh – inhibitors of human RAD54 branch migration; Q92698; inhibition, % at 10.4 µM; AID 602329; RAD54 Holliday junction branch migration, FAM/BHQ fluorescence; hit rate 0.14% among 360,000;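 active = mean normalized replicate activity at least 40 and at least half of replicates scoring 40 or more; inconclusive = only one of the two criteria met; inactive = mean below 40 and under half of replicates reaching 40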;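 also: 0% = median of neutral control wells and 100% = median of positive control wells; inhibitors cause a drop in the FAM fluorescence signal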
F508del corr – CFTR F508del correction in bronchial cells; CFBE cells, YFP halide quenching; stimulated with forskolin plus potentiator P3; % fluorescence drop versus neutral controls; hit rate 0.36% among 350,000; activity (quench increase), % at 7.58 µM;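 active = mean added fluorescence quench of at least 8% versus neutral control, with both replicates also reaching 8%; inconclusive = only one of the mean or replicate conditions met; inactive = mean below 8% and not both replicates reaching 8%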;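 also: cells transiently co-express mutant CFTR-F508del with the halide-sensitive YFP; corrector assay measuring rescue of mutant channel to the surface after 24 h compound exposure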
RAD52 anneal inh – RAD52 (human) annealing inhibition | inhibition, % at 18.7 µM | hit rate 0.46% among 360,000 | recombinant RAD52 DNA annealing, FRET fluorescence | P43351;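 active = every replicate showing at least 50% inhibition; inconclusive = mean inhibition at least 50% but not in every replicate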
Target sequence (P43351 whole entry, looked up): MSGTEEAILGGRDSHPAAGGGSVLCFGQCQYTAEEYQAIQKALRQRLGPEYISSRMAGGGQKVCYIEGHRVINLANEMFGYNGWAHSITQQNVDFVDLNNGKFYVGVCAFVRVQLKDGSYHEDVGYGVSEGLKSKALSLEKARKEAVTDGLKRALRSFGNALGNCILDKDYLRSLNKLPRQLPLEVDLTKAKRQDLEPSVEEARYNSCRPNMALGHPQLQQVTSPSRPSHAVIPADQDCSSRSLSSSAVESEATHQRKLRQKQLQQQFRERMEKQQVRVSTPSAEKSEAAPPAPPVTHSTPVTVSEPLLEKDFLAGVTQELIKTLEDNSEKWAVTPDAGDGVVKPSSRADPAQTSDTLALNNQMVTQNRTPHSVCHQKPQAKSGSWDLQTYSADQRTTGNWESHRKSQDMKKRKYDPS
Rad54 DNA ctr – DNA binding artifact in Rad54 counter-screen | AID 651673 | AC50, µM (series often up to 35 µM), for inactives: at the highest dose activity change, negative = DNA binding | Acridine orange-DNA displacement, fluorescence polarization, 20 min | shares compounds with RAD54 inh | hit rate 8% among 460;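 active = signal drop giving an AC50 within twice the top valid tested concentration of each sample, actives reach about 35 µM in these data; inactive = activity opposite to expected, plus the rest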;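 also: polarization loss reports compound binding to salmon sperm DNA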
RAD52 DNA ctr – binds DNA, flagging false RAD52 inhibitor hits; AID 652128; shares compounds with RAD52 anneal inh; hit rate 8% among 1,000; AC50, µM; Salmon sperm DNA/acridine orange FP displacement, DNA binding;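 active = fitted half-maximal concentration for signal loss at or below twice the highest dose tested, in every separate run, actives reach about 64 µM in these data; inconclusive = runs disagree, or flat partial signal loss, or poor fit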
* marks the source's active call; other numbers are inactive results; i = inactive; ? = inconclusive; nt = not tested or not shown.

SMILES | LGR2 inh | GSIS activator | EWS-Fli inh | RAD54 inh | F508del corr | RAD52 anneal inh | Rad54 DNA ctr | RAD52 DNA ctr
Cc1cc(O)c(-c2cc(C(=O)Nc3ccc(S(=O)(=O)N4CCOCC4)cc3)[nH]n2)cc1C | nt | nt | nt | 2 | nt | nt | nt | nt
N=c1c(C(=O)NCCN2CCOCC2)cc2c(=O)n3ccccc3nc2n1CCCN1CCOCC1 | -14 | 0 | nt | 57* | 0 | 77* | 7% | i
O=C(CSc1ncccn1)N1CCCCCC1 | 6 | 10 | 1 | -2 | 0 | -14 | nt | nt
Cc1noc(C)c1CS(=O)(=O)Cc1ccc(Cl)cc1 | 11 | -1 | 1 | nt | 3 | 2 | nt | nt
COc1ccc(C(=O)c2nccc3cc(OC)c(OC)cc23)cc1OC | nt | nt | nt | 33 | nt | nt | nt | nt
CCN1CCN(c2ccc(NC(=O)c3cc4ccccc4cc3OC)cc2C)CC1 | -53 | 4 | -26 | 54* | -7 | 83* | -2% | i
CC1CCN(C(=O)CN2C(=O)c3ccccc3S2(=O)=O)CC1 | nt | nt | nt | 0 | nt | nt | nt | nt
C[C@@H]1CN([C@@H](C)CO)C(=O)c2cc(C#CC3CC3)cnc2O[C@H]1CN(C)C | 11 | 25 | -3 | 5 | -1 | 7 | nt | nt
O=[N+]([O-])c1c(Nc2ccccc2O)ccc2nonc12 | -5 | -7 | 4 | -4 | -1 | -8 | nt | nt
CN(C)CCNC(=O)c1cccc(-c2cnc3c(NC=O)cc(-c4ccc(S(C)(=O)=O)cc4)cn23)c1 | -25 | -2 | -1 | 65* | 3 | 96* | -17% | i
CCN(CC)CCNc1ccc(CO)c2sc3ccccc3c(=O)c12 | 15 | nt | 21 | 100* | 5 | 54* | 29µM* | 22µM*
Oc1ccccc1-c1nc(NCCN2CCOCC2)c2ccccc2n1 | nt | 7 | nt | ? | nt | nt | 10% | nt
CCCN(CCC)CCCNC(=O)c1cc2c(-c3ccc(OC)c(OC)c3)nn(C)c2s1 | 0 | -9 | -3 | 104* | 0 | 90* | -13% | i
Cc1nn(C)c(C)c1/C=N/NC(=O)C(C)(C)Oc1ccc(Cl)cc1 | -17 | 5 | 4 | -7 | -4 | -13 | nt | nt
CCCCNC(=O)C1CCC(CNc2c(N3CCC(C)CC3)c(=O)c2=O)CC1 (stereo not drawn) | -6 | 5 | 3 | nt | -2 | -10 | nt | nt
COc1ccc(-c2nn(C)c3sc(C(=O)NCCN(C)C)cc23)cc1OC | 4 | 6 | 1 | 97* | 3 | 101* | -15% | i
c1cc(OCCCN2CCCCC2)ccc1CN1CCCCC1 | -5 | 3 | 1 | 0 | 3 | 21 | nt | i
CN(C)CCCN(C(=O)c1ccc([N+](=O)[O-])o1)c1nc2cc3c(cc2s1)OCO3 | -10 | -19 | nt | ? | -4 | 75* | -5% | ?
CN(C)CCNc1ncnc2c1sc1nc(N3CCCC3)c3c(c12)CC(C)(C)OC3 | 6 | 46 | 16 | 97* | 6 | 88* | -1% | i
Cc1c(C(=O)O)c(O)cc2c1C(=O)c1c(O)c([C@@H]3O[C@H](CO)[C@@H](O)[C@H](O)[C@H]3O)c(O)c(O)c1C2=O | 11 | 4 | -22 | 12 | 1 | -2 | nt | nt
CCOC(=O)c1c(CN2CCCCC2)n(C)c2cc(Br)c(OC)cc12 | nt | nt | nt | ? | nt | nt | -17% | nt
COc1ccc(NS(=O)(=O)Cc2ccccc2)cc1OC | nt | 15 | nt | 2 | nt | nt | nt | nt
CCCCN(CC)CCNC(=O)c1cc2c(-c3ccc(Cl)cc3)nn(C)c2s1 | 15 | 67* | 22 | 82* | 1 | 50* | -12% | i
Cc1cc(N2CCN(C)CC2)nc2ccc(NC(=S)NCCCN3CCc4ccccc4C3)cc12 | 3 | 12 | 7 | 80* | -3 | 100* | -19% | i
Cc1[nH]ccc2cc3nc4ccccc4c3cc12 | nt | nt | 49 | 83* | -1 | 101* | i | ?
SMILES | LGR2 inh | GSIS activator | EWS-Fli inh | RAD54 inh | F508del corr | RAD52 anneal inh | Rad54 DNA ctr | RAD52 DNA ctr
COc1cc(C(=O)NC2CCN(C)CC2)ccc1Nc1ncc2c(n1)N(C1CCCCC1)CCC(=O)N2C | -11 | 14 | 76* | 78* | -2 | 97* | 13% | i
COc1cccc(-c2cc(NC=O)c3ncc(-c4cccc(C(=O)NCCN(C)C)c4)n3c2)c1 | -14 | 3 | 5 | 81* | 2 | 94* | 8% | i
COc1ccc(C=C2CCC3C(=O)CCCC3(C)C2=O)cc1 (stereo not drawn) | -39 | 1 | -94 | 4 | 3 | -12 | nt | nt
CCCN(CCC)CCNC(=O)c1cc2c(-c3ccc(Cl)cc3)nn(C)c2s1 | -20 | 31 | 37 | 61* | -2 | 52* | -3% | i
CCN1CCN(c2cc(C)c3cc(NC(=S)NCCCN4CCc5ccccc5C4)ccc3n2)CC1 | -25 | nt | 37 | 98* | -2 | 106* | -8% | i
CCN(CC)CCNC(=S)Nc1ccc2nc(N3CCN(CC)CC3)cc(C)c2c1 | 4 | 48* | 9 | 79* | -2 | 93* | -1% | i
CC(=O)Nc1nc(C)c(Oc2cccc(C(F)(F)F)c2)c(=O)[nH]1 | nt | nt | 6 | nt | -3 | -4 | nt | nt
CCOc1ccc(N(C)S(=O)(=O)c2cc(-c3cc(C)no3)ccc2C(C)C)cc1 | 6 | -27 | 11 | nt | -1 | -26 | nt | nt
CCOC(=O)c1nccnc1C(=O)Nc1cccc(C(F)(F)F)c1 | -5 | 6 | -8 | nt | -3 | -5 | nt | nt
CCCN1CCN(CCCNC(=S)Nc2ccc3nc(N4CCN(CC)CC4)cc(C)c3c2)CC1 | 5 | -9 | -7 | 110* | 0 | 99* | 2% | i
CCOC(=O)C1=C(C)N(CC(C)C)C(=O)C1 | -6 | 21 | 7 | nt | 1 | -2 | nt | nt
CCN1CCN(c2nc(N)c([N+](=O)[O-])c(Nc3cccc(C)c3)n2)CC1 | -20 | 8 | -11 | ? | 4 | -17 | -8% | nt
CCN1CCN(c2cc(C)c3cc(NC(=O)c4cccc(OC)c4)ccc3n2)CC1 | -20 | nt | -49 | 2 | 0 | 34 | nt | nt
CCOc1ccc(Nc2c3ccccc3nc3ccccc23)cc1 | -3 | 3 | 31 | 106* | 4 | 85* | 27µM* | i
CN(C)CCCNc1cc(-c2ccccc2)nc2cc(-c3cccc(F)c3)nn12 | 1 | 26 | 26 | 90* | -8 | 67* | -25% | i
COc1cc(-c2nnc(-c3cccs3)o2)cc(OC)c1OC | nt | nt | nt | 1 | nt | nt | nt | nt
CC(NC(=O)/C(C#N)=C/c1ccco1)c1ccccc1 (stereo not drawn) | 0 | -9 | -1 | 1 | -1 | -42 | nt | nt
CC(=O)Nc1cc(-c2ccc(N3CCN(C)CC3)cc2)cn2c(-c3ccc(S(C)(=O)=O)cc3)cnc12 | nt | nt | -2 | 104* | -2 | 73* | -5% | i

Source: PubChem
